# TDP1 cell CPT = qHTS for Inhibitors of human tyrosyl-DNA phosphodiesterase 1 (TDP1): qHTS in cells in presence of CPT. AID 686979, 2013. 12% of 420,000 active. Potency, µM (doses to about 46.2 µM), for the others: at the top dose activity change, negative = growth inhibition, most hits filed as inhibitors. chicken DT40 Tdp1-/-;hTDP1 cells + 20 nM CPT, ATP luminescence, 48 h; further: potency means the concentration at half of the fitted maximal effect; nearly all actives have a fitted effect of over 55% in size
#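 Chicken DT40 Tdp1-/- cells stably complemented with human TDP1 were seeded at 400 cells/well in medium containing 20 nM camptothecin, exposed to pin-transferred compounds, and grown at 37 °C for at least 48 hr. Viability was read as ATP luminescence.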
# RORg inh = qHTS for inhibitors of ROR gamma transcriptional activity | Nuclear receptor ROR-gamma (Mus musculus), P51450 | Drosophila S2 Gal4-RORgamma UAS-luciferase reporter, 20 h | Potency, µM (series often up to 53.6 µM), for inactives: at the highest dose activity change, negative = inhibition, usual class: inhibitors | 5.4% of 310,000 active; further: potency means the concentration at half of the fitted maximal effect; nearly all actives have a fitted effect of over 60% in size
# Target sequence (P51450 whole entry, looked up, the tested form may be a part): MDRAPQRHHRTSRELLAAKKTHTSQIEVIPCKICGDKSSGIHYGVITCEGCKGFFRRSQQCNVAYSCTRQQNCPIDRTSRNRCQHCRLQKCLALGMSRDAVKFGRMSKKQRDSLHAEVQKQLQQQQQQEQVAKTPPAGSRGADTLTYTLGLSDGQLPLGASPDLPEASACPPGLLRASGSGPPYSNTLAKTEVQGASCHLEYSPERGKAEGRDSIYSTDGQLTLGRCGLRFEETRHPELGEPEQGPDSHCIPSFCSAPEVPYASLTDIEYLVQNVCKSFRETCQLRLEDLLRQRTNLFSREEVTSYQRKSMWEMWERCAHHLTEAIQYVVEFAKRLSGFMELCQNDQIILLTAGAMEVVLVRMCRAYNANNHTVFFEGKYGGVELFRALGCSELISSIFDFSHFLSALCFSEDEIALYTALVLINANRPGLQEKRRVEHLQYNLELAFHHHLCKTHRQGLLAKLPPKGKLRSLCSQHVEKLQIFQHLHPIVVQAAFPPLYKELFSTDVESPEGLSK
#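 ROR gamma transcriptional activity was tracked as Gal4-UAS luciferase output in stably transfected Drosophila Schneider cells, with compound added 1 hr before 700 uM copper sulfate induction and a 20 hr ambient-temperature incubation.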
# ELG1 repair inh = qHTS screen for small molecules that inhibit ELG1-dependent DNA repair in human embryonic kidney (HEK293T) cells expressing luciferase-tagged ELG1; HEK293T ELG1-luciferase reporter, luminescence, 16 h; DNA damage induced by 5-fluorouridine; Potency, µM (series often up to 46.1 µM), for inactives: at the highest dose activity change, negative = inhibition, usual class: inhibitors; 2.3% of 330,000 active; AID 504467, 2011; further: potency means the concentration at half of the fitted maximal effect; nearly all actives have a fitted effect of over 55% in size
#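 Cells (2,000 per well) received 5-fluorouridine plus test compound or DMSO and were incubated 16 hr at 37 °C, 5% CO2. Luciferase activity was read by luminescence 30 min after ONE-Glo addition; signal suppression marked inhibition of damage-induced ELG1 function.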
# Gal4-VP16 FLuc = VP16 counterscreen qHTS for inhibitors of ROR gamma transcriptional activity; Drosophila S2 Gal4-VP16 UAS-luciferase, luminescence, 20 h; Potency, µM (doses to about 53.6 µM), without a hit: at the top dose activity, negative = inhibition, usual class: inhibitors; 3.5% of 310,000 active; AID 2546, 2010;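 further: Gal4-VP16 expression switched on by copper sulfate through the metallothionein promoter; potency means the concentration at half of the fitted maximal effect; nearly all actives have a fitted effect of over 50% in size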
# IL1B secr inh = qHTS for Inhibitors of Inflammasome Signaling: IL-1-beta AlphaLISA Primary Screen. THP-1 LPS/ATP IL-1B secretion, AlphaLISA, 16 h; active compounds read low. activity change, % at 57.5 µM. 4.7% of 360,000 active. AID 743279, 2014; in the data active means activity change below about -50%; inconclusive means mostly about -30% to -49%
#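 Secreted IL-1B measured by AlphaLISA bead assay after 16 h compound exposure of THP-1 cells; compounds (final up to 57.5 uM) added 1 h before LPS (250 ng/mL) and ATP (1.25 mM) stimulation; lower signal means less secretion.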
# TDP1 cell noCPT = qHTS for Inhibitors of human tyrosyl-DNA phosphodiesterase 1 (TDP1): qHTS in cells in absence of CPT; DT40 Tdp1-/- hTDP1 cells, no CPT, ATP luminescence, 48 h; Potency, µM (highest dose often 46.2 µM), for inactives: at the top dose activity change, negative = growth inhibition, actives largely listed as inhibitors; 15% of 420,000 active; further: potency means the concentration at half of the fitted maximal effect; nearly all actives have a fitted effect of over 55% in size
#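 Camptothecin absent (DMSO only). Human TDP1-complemented DT40 knockout cells, 400 cells/well, 37 °C for minimum 48 hr; ATP measured via CellTiter-Glo, 30 min dark incubation, luminescence.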
# * marks the source's active call; other numbers are inactive results; ? = inconclusive; · = no result given; [ ] = remark or other dose. Only some compounds are listed: those with a hit (about 21% of all), similar ones and a draw of the others. Unless noted, the call rests on the fitted dose curve; in most records, active means well fitted curve in the direction sought with a large enough effect; inconclusive means small, poorly fitted or top-dose-only effect, or another doubt; inactive means no such curve, though single readings can be large; an effect the other way counts as inactive or inconclusive. On the % scale 0 is the no-effect control and ±100 the full control effect.
SMILES,TDP1 cell CPT,RORg inh,ELG1 repair inh,Gal4-VP16 FLuc,IL1B secr inh,TDP1 cell noCPT
CCOc1ccc(S(=O)(=O)n2ccc(C)n2)c2ccccc12,?,?,-8%,-16%,-53*,?
CN(C)NC(=O)c1ccsc1NC(=O)c1ccc(S(=O)(=O)N(C)C)cc1,-25%,10%,-11%,-4%,-18,-27%
COCCNC(=O)C1CCN(C(=O)c2cc3sccc3n2Cc2ccc(F)cc2)CC1,?,?,?,-5%,52,?
O=C(N/N=C1/C[C@@H](O)[C@@H](O)[C@@H]2[C@@H]3C(=O)N(c4cccc(Oc5ccccc5)c4)C(=O)[C@H]3CC[C@@H]12)OCc1ccccc1,·,4%[10 µM],·,-8%[10 µM],·,·
CC(C)=NNc1nc2sc3c(c2c(=O)[nH]1)CC(C)(C)OC3,?,-13%,7%,-3%,0,-18%
COc1cccc(C(=O)NC(=S)N2c3ccccc3CC2C)c1OC (stereo not given),-1%,4µM*,-5%,14µM*,5,?
COC(=O)c1sccc1NC(=O)CC1C(=O)NCCN1C(=O)Nc1ccc(OCc2ccccc2)cc1 (stereo not given),?,22%,12µM*,1%,-13,?
COC(=O)[C@]1(C)N[C@H](CN(C)C(C)=O)[C@@H]2C(=O)N(Cc3ccccc3)C(=O)[C@@H]21,-2%,·,12%,·,13,0%
Cc1ccc(-c2ccc(CN3C(C)C(=O)N(Cc4cn(Cc5ccco5)nn4)CCS3(=O)=O)cc2)c(C)c1 (stereo not given),?,·,·,·,-61*,?
CCC(Sc1nc(C)cc(C)n1)C(=O)NC1=NN=C(c2ccc(C)cc2)CS1 (stereo not given),?,-24%,?,-9%,-14,?
COC(=O)C(C(=O)OC)c1ccccc1CNS(=O)(=O)c1ccc(C)cc1,?,·,·,·,12,-20%
CCN(Cc1ccccc1)C(=O)Cc1c[nH]c2ccccc12,3%,15%,1%,-7%,-7,-23%
O=C(CC1N=C2c3ccccc3N=C(SCc3ccccc3F)N2C1=O)NCc1ccc2c(c1)OCO2 (stereo not given),18µM*,·,·,·,·,?
CCOC(=O)c1c(CSc2ccccc2)n(C)c2cc(Br)c(O)c(CN(C)C)c12,21µM*,2%,6%,-5%,-86*,15µM*
Cc1ccc(OCCC(=O)OCC(=O)Nc2ccc(C)c(S(=O)(=O)N3CCOCC3)c2)cc1,0%,·,·,·,-13,9%
COc1ccc(/C=C2\SC(=S)N(CCCC(=O)Nc3ccccn3)C2=O)cc1OC,?,4.5µM*,16µM*,5µM*,3,29µM*
Cc1ccc(S(=O)(=O)N(C(=O)c2ccncc2)c2ccc(OC(=O)c3ccncc3)c3ccccc23)cc1,2.6µM*,13µM*,18µM*,?,-79*,5.2µM*
COc1ccc(CCNC(=O)CCC(=O)N2CC(C)Oc3ccc(Cl)cc32)cc1OC (stereo not given),18µM*,?,12%,-2%,-1,?
COC(=O)c1ccc(Cn2c(C)c(C(=O)NCc3ccc(Cl)c(Cl)c3)sc2=O)o1,?,·,·,·,-2,21µM*
CCCc1nn2c(=O)cc(COc3ccc(NC(=O)c4ccco4)cc3)nc2s1,-19%,-9%,-2%,26%,-8,21%
C=CCOC(=O)C1=C[C@@H](c2ccc(Br)cc2)C[C@@H](OCc2ccc(CO)cc2)O1,?,31%,1%,-4%,2,?
CCOC(=O)[C@]12CCCC=C1N(Cc1ccco1)C(=O)[C@H](CC(=O)NCC1CCCCC1)C2,?,·,·,·,-20,?
CCC1(C2CCN(C(=O)c3ccccc3C)CC2)NC(=O)N(CCc2scnc2C)C1=O (stereo not given),15%[9.04 µM],·,·,·,·,4%
Cc1cc2c(n1-c1ccc(C(=O)NCCc3ccccc3)cc1)CCC(C)C2 (stereo not given),18µM*,·,·,·,·,21µM*
O=C(CSc1nnc(-c2cccc(S(=O)(=O)N3CCCCC3)c2)o1)NCCC1=CCCCC1,?,6%,-19%,-2%,11,?
SMILES,TDP1 cell CPT,RORg inh,ELG1 repair inh,Gal4-VP16 FLuc,IL1B secr inh,TDP1 cell noCPT
CC(O)(c1ccccc1)c1nc(-c2ccc(F)c(Cl)c2)cs1 (stereo not given),?,·,·,·,7,?
CC(=O)N1C(=O)c2cccc3cccc(c23)C(=O)N1C(C)=O,-5%,-31%,5%,-8%,24,-33%
CCN(CC)C(=O)c1[nH]cnc1C(=O)N[C@@H](CC(C)C)C(=O)OC(C)(C)C,-21%,?,-15%,?,42,-16%
Cc1ccc(NC(=S)Nc2ccc(OC(F)F)c(Cl)c2)cc1F,?,?,?,?,-95*,?
Cc1cccc(-c2cc3nc(C)cc(N4CC(C)CC(C)C4)n3n2)c1 (stereo not given),16µM*,-11%,?,-9%,39,16µM*
CCCN1CCC(=NNc2ccc(S(=O)(=O)N3CCOCC3)cc2[N+](=O)[O-])CC1,2.6µM*,-16%,?,-25%,4,2.6µM*
CS(=O)(=O)Nc1cccc(-c2nc(N3CCOCC3)c3ccccc3n2)c1,-12%,13%,·,3%,·,-20%
Cc1cc(OCc2cc(C(=O)N3CCC(Oc4cccnc4)CC3)no2)cc(C)c1Cl,13µM*,-28%,-20%,?,-62*,15µM*
Cc1oc(=O)cc(OCc2ccccc2)c1C,?,·,5%,·,4,-28%
CC1Sc2ccc(S(=O)(=O)N(C)Cc3ccccc3)cc2NC1=O (stereo not given),-19%,16%,?,2%,16,-8%
CCOC(=O)C(=CNc1cc(Cl)c(-c2ccco2)c(Cl)c1)C(=O)OCC,18µM*,39%,21µM*,6%,-7,12µM*
OC1CCN(C(=S)Nc2ccc(Oc3ccccc3)cc2)CC1,-13%,-5%,0%,-3%[10 µM],26,?
O=C1CN(C(=O)c2ccc(Br)o2)C(c2ccc(F)cc2)c2cc(Cl)ccc2N1 (stereo not given),16µM*,?,?,4%,-6,?
CC1CN(C(=O)N2CCC(C(=O)NC3CCCCCC3)CC2)c2cc(Cl)ccc2O1 (stereo not given),15µM*,·,·,·,·,18µM*
NS(=O)(=O)c1ccc(NC(=S)NCc2ccc(Cl)cc2)cc1,?,44%,-3%,-13%,5,?
CCn1c(=S)[nH]c2c(c1=O)C(C)(C)Cc1ccccc1-2,7%,1µM*,5%,3.5µM*,62,-24%

# Source: PubChem BioAssay (National Center for Advancing Translational Sciences (NCATS))
